Source: PubChem BioAssay AID1159580 (chemical genetic matrix, 2015)
Among all 5,500 compounds or so, about 2,000 (36%) were called active. Inconclusive results (about 18%) are left out. Rule as the data show it: active = normalized growth mostly below about 0.91 (no sharp cut-off); inconclusive = no clear call, values can overlap the other calls; inactive = mostly above about 0.92. Some of the results follow.

Test: chemical genetic growth profiling, strain panel (AID 1159580);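 also: tested at 20 µM; growth read once vehicle control cultures reached saturation at 30 °C; 1 = growth at the plate median or of vehicle wells; lower values mean less growth of the strain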
Settings: growth OD

Measured: normalized growth

C[C@H]1C(=O)O[C@@H]2CCN3CC=C(COC(=O)[C@](C)(O)[C@]1(C)O)[C@H]23
inactive: S. cerevisiae deletion strains, locus YKL068W, hits give low values 0.992 | S. cerevisiae deletion strains, locus YKL085W, strain MDH1 (second series), hits give low values 1.04 | S. cerevisiae deletion strains, locus YKL085W, strain MDH1, hits give low values 1.04 | S. cerevisiae deletion strains, locus YKL160W, strain elf1, hits give low values 0.991 | S. cerevisiae deletion strains, locus YKL190W, strain CNB1, hits give low values 1 | S. cerevisiae deletion strains, locus YKR001C, strain vps1, hits give low values 0.986 | S. cerevisiae deletion strains, locus YKR026C, strain gcn3, hits give low values 0.986 | S. cerevisiae deletion strains, locus YKR091W, strain srl3, hits give low values 0.975 | S. cerevisiae deletion strains, locus YLL001W, strain dnm1, hits give low values 0.976 | S. cerevisiae deletion strains, locus YLL026W, hits give low values 0.99 | S. cerevisiae deletion strains, locus YLL041C, strain sdh2, hits give low values 0.993 | S. cerevisiae deletion strains, locus YLR027C, strain aat2, hits give low values 0.993 | S. cerevisiae deletion strains, locus YLR039C, strain RIC1, hits give low values 0.989 | S. cerevisiae deletion strains, locus YLR058C, strain SHM2, hits give low values 0.99 | S. cerevisiae deletion strains, locus YLR102C, strain apc9, hits give low values 0.988 | S. cerevisiae deletion strains, locus YLR113W, strain HOG1, hits give low values 1.01 | S. cerevisiae deletion strains, locus YLR221C, strain rsa3, hits give low values 1.01 | S. cerevisiae deletion strains, locus YLR258W, strain gsy2, hits give low values 0.992 | S. cerevisiae deletion strains, locus YLR262C, strain YPT6 (second series), hits give low values 0.976 | S. cerevisiae deletion strains, locus YLR262C, strain YPT6, hits give low values 1.02 | S. cerevisiae deletion strains, locus YLR268W, strain sec22, hits give low values 0.988 | S. cerevisiae deletion strains, locus YLR320W, strain mms22, hits give low values 0.997 | S. cerevisiae deletion strains, locus YLR330W, strain CHS5, hits give low values 0.992 | S. cerevisiae deletion strains, locus YLR342W, strain FKS1 (second series), hits give low values 0.976 | S. cerevisiae deletion strains, locus YLR342W, strain FKS1, hits give low values 0.997 | S. cerevisiae deletion strains, locus YLR357W, strain rsc2, hits give low values 0.979 | S. cerevisiae deletion strains, locus YLR370C, strain arc18, hits give low values 0.986 | S. cerevisiae deletion strains, locus YLR371W, strain rom2, hits give low values 0.984 | S. cerevisiae deletion strains, locus YLR384C, strain iki3, hits give low values 0.987 | S. cerevisiae deletion strains, locus YLR418C, strain cdc73, hits give low values 0.985 | S. cerevisiae deletion strains, locus YML016C, strain PPZ1, hits give low values 0.987 | S. cerevisiae deletion strains, locus YML032C, strain rad52, hits give low values 0.993 | S. cerevisiae deletion strains, locus YML120C, strain ndi1, hits give low values 0.988 | S. cerevisiae deletion strains, locus YML124C, strain tub3, hits give low values 0.987 | S. cerevisiae deletion strains, locus YMR058W, strain fet3, hits give low values 0.997 | S. cerevisiae deletion strains, locus YMR078C, strain ctf18, hits give low values 0.983 | S. cerevisiae deletion strains, locus YMR125W, strain sto1, hits give low values 0.987 | S. cerevisiae deletion strains, locus YMR129W, hits give low values 0.998 | S. cerevisiae deletion strains, locus YMR205C, strain PFK2, hits give low values 0.986 | S. cerevisiae deletion strains, locus YMR223W, strain ubp8, hits give low values 0.991 | S. cerevisiae deletion strains, locus YMR231W, strain pep5, hits give low values 0.998 | S. cerevisiae deletion strains, locus YMR263W, strain SAP30, hits give low values 1 | S. cerevisiae deletion strains, locus YMR307W, strain GAS1, hits give low values 0.983 | S. cerevisiae deletion strains, locus YNL067W, strain RPL9B, hits give low values 1.02 | S. cerevisiae deletion strains, locus YNL071W, strain lat1, hits give low values 0.991 | S. cerevisiae deletion strains, locus YNL128W, strain TEP1, hits give low values 0.98 | S. cerevisiae deletion strains, locus YNL153C, strain GIM3, hits give low values 1.02 | S. cerevisiae deletion strains, locus YNL183C, strain NPR1, hits give low values 0.969 | S. cerevisiae deletion strains, locus YNL209W, strain ssb2, hits give low values 0.994 | S. cerevisiae deletion strains, locus YNL233W, strain BNI4, hits give low values 0.995 | S. cerevisiae deletion strains, locus YNL248C, strain rpa49, hits give low values 0.995 | S. cerevisiae deletion strains, locus YNL250W, strain rad50, hits give low values 0.978 | S. cerevisiae deletion strains, locus YNL271C, strain bni1, hits give low values 0.985 | S. cerevisiae deletion strains, locus YNL298W, strain CLA4, hits give low values 0.987 | S. cerevisiae deletion strains, locus YNL307C, strain MCK1, hits give low values 0.991 | S. cerevisiae deletion strains, locus YNL322C, strain KRE1 (second series), hits give low values 0.982 | S. cerevisiae deletion strains, locus YNL322C, strain KRE1, hits give low values 0.993 | S. cerevisiae deletion strains, locus YNR049C, strain mso1, hits give low values 0.989 | S. cerevisiae deletion strains, locus YNR052C, strain pop2, hits give low values 0.987 | S. cerevisiae deletion strains, locus YOL006C, strain TOP1, hits give low values 1.03 | S. cerevisiae deletion strains, locus YOL012C, strain htz1 0.746 | S. cerevisiae deletion strains, locus YOL147C, strain pex11, hits give low values 0.997 | S. cerevisiae deletion strains, locus YOR001W, strain rrp6, hits give low values 0.995 | S. cerevisiae deletion strains, locus YOR061W, strain CKA2, hits give low values 0.989 | S. cerevisiae deletion strains, locus YOR069W, strain VPS5, hits give low values 0.984 | S. cerevisiae deletion strains, locus YOR070C, strain gyp1, hits give low values 0.994 | S. cerevisiae deletion strains, locus YOR080W, strain dia2, hits give low values 0.994 | S. cerevisiae deletion strains, locus YOR083W, strain WHI5, hits give low values 1 | S. cerevisiae deletion strains, locus YOR106W, strain vam3, hits give low values 0.998 | S. cerevisiae deletion strains, locus YOR136W, strain idh2, hits give low values 0.99 | S. cerevisiae deletion strains, locus YOR144C, strain elg1, hits give low values 0.988 | S. cerevisiae deletion strains, locus YOR184W, strain ser1, hits give low values 1.02 | S. cerevisiae deletion strains, locus YOR231W, strain MKK1, hits give low values 0.98 | S. cerevisiae deletion strains, locus YOR265W, strain rbl2, hits give low values 0.996 | S. cerevisiae deletion strains, locus YOR270C, strain vph1, hits give low values 0.967 | S. cerevisiae deletion strains, locus YOR290C, strain snf2, hits give low values 0.998 | S. cerevisiae deletion strains, locus YOR316C, strain cot1, hits give low values 0.978 | S. cerevisiae deletion strains, locus YPL051W, strain arl3, hits give low values 0.992 | S. cerevisiae deletion strains, locus YPL055C, strain LGE1, hits give low values 1.06 | S. cerevisiae deletion strains, locus YPL078C, strain atp4, hits give low values 0.993 | S. cerevisiae deletion strains, locus YPL106C, strain sse1, hits give low values 0.98 | S. cerevisiae deletion strains, locus YPL240C, strain hsp82, hits give low values 0.986 | S. cerevisiae deletion strains, locus YPL256C, strain CLN2, hits give low values 0.992 | S. cerevisiae deletion strains, locus YPR119W, strain clb2, hits give low values 0.991 | S. cerevisiae deletion strains, locus YPR141C, strain kar3, hits give low values 0.98 | S. cerevisiae deletion strains, locus YPR163C, strain tif3, hits give low values 0.986 | S. cerevisiae deletion strains, locus YPR167C, strain met16, hits give low values 0.989 | S. cerevisiae deletion strains, strain wtn01, hits give low values 0.987 | S. cerevisiae strains, strain wild type, hits give low values 0.995
